In PubChem BioAssay AID1159580 (chemical genetic matrix, 2015):
The whole screen tested about 5,500 compounds, of which about 2,000 (36%) were called active. About 18% were inconclusive and are not listed. Rule as the data show it: active = normalized growth mostly below about 0.91 (no sharp cut-off); inconclusive = no clear call, values can overlap the other calls; inactive = mostly above about 0.92. The list shows a part of the results.

Assay: chemical genetic growth profiling, strain panel (AID 1159580);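 also: tested at 20 µM; growth read once vehicle control cultures reached saturation at 30 °C; 1 = growth at the plate median or of vehicle wells; lower values mean less growth of the strain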
Conditions: S. cerevisiae deletion strains, growth OD

Measured: normalized growth

Clc1ccc(CO/N=C(/Cn2ccnc2)c2ccc(Cl)cc2Cl)c(Cl)c1
active: locus YAL021C, strain ccr4, active compounds read low 0.0719 | locus YAL026C, strain drs2, active compounds read low 0.066 | locus YAL030W, strain snc1, active compounds read low 0.062 | locus YBL061C, strain skt5, active compounds read low 0.0675 | locus YBR009C, strain hhf1, active compounds read low 0.0713 | locus YBR023C, strain chs3, active compounds read low 0.0703 | locus YBR171W, strain sec66, active compounds read low 0.084 | locus YBR231C, strain swc5, active compounds read low 0.0712 | locus YBR279W, strain paf1, active compounds read low 0.0663 | locus YCL011C, strain gbp2, active compounds read low 0.0641 | locus YCL016C, strain dcc1, active compounds read low 0.0718 | locus YCL069W, strain vba3, active compounds read low 0.0674 | locus YCR088W, strain abp1, active compounds read low 0.0653 | locus YDL005C, strain med2, active compounds read low 0.0803 | locus YDL040C, strain nat1, active compounds read low 0.0648 | locus YDR001C, strain nth1, active compounds read low 0.0642 | locus YDR069C, strain doa4, active compounds read low 0.07 | locus YDR137W, strain rgp1, active compounds read low 0.106 | locus YDR159W, strain sac3, active compounds read low 0.103 | locus YDR195W, strain ref2 0.146 | locus YDR297W, strain sur2, active compounds read low 0.0626 | locus YDR334W, strain swr1, active compounds read low 0.0671 | locus YDR335W, strain msn5, active compounds read low 0.0633 | locus YDR392W, strain spt3, active compounds read low 0.0807 | locus YEL003W, strain gim4, active compounds read low 0.0579 | locus YEL037C, strain rad23, active compounds read low 0.0606 | locus YEL061C, strain CIN8 (second series), active compounds read low 0.0642 | locus YER015W, strain faa2, active compounds read low 0.0705 | locus YER016W, strain bim1, active compounds read low 0.0699 | locus YER111C, strain swi4, active compounds read low 0.0753 | locus YER155C, strain BEM2 (second series), active compounds read low 0.104 | locus YFR010W, strain ubp6, active compounds read low 0.0725 | locus YGL167C, strain pmr1, active compounds read low 0.0799 | locus YGL173C, strain kem1, active compounds read low 0.0926 | locus YGL227W, strain vid30, active compounds read low 0.067 | locus YGL240W, strain doc1, active compounds read low 0.108 | locus YGL253W, strain hxk2, active compounds read low 0.0581 | locus YHR013C, strain ard1, active compounds read low 0.111 | locus YHR027C, strain rpn1, active compounds read low 0.0678 | locus YHR030C, strain SLT2, active compounds read low 0.11 | locus YHR079C, strain IRE1, active compounds read low 0.138 | locus YHR142W, strain chs7, active compounds read low 0.0783 | locus YJL092W, strain hpr5, active compounds read low 0.0639 | locus YJL095W, strain BCK1 (second series), active compounds read low 0.0624 | locus YJL095W, strain BCK1, active compounds read low 0.119 | locus YJL115W, strain asf1, active compounds read low 0.076 | locus YJL129C, strain trk1, active compounds read low 0.0899 | locus YJL154C, strain vps35, active compounds read low 0.0641 | locus YJL164C, strain tpk1, active compounds read low 0.0663 | locus YJL166W, strain qcr8, active compounds read low 0.0665 | locus YJL187C, strain SWE1, active compounds read low 0.0662 | locus YJR066W, strain TOR1, active compounds read low 0.016 | locus YKL160W, strain elf1, active compounds read low 0.0739 | locus YKR026C, strain gcn3, active compounds read low 0.0685 | locus YKR091W, strain srl3, active compounds read low 0.0651 | locus YLL001W, strain dnm1, active compounds read low 0.0676 | locus YLL026W, active compounds read low 0.0627 | locus YLL041C, strain sdh2, active compounds read low 0.0619 | locus YLR027C, strain aat2, active compounds read low 0.0637 | locus YLR113W, strain HOG1, active compounds read low 0.138 | locus YLR221C, strain rsa3, active compounds read low 0.0614 | locus YLR258W, strain gsy2, active compounds read low 0.0647 | locus YLR262C, strain YPT6 (second series), active compounds read low 0.0952 | locus YLR320W, strain mms22, active compounds read low 0.0852 | locus YLR342W, strain FKS1, active compounds read low 0.0731 | locus YLR357W, strain rsc2, active compounds read low 0.13 | locus YLR370C, strain arc18, active compounds read low 0.0687 | locus YLR384C, strain iki3, active compounds read low 0.0679 | locus YML120C, strain ndi1, active compounds read low 0.0632 | locus YMR058W, strain fet3, active compounds read low 0.0659 | locus YMR125W, strain sto1, active compounds read low 0.0799 | locus YMR129W, active compounds read low 0.0624 | locus YMR205C, strain PFK2, active compounds read low 0.104 | locus YMR231W, strain pep5, active compounds read low 0.205 | locus YNL071W, strain lat1, active compounds read low 0.0653 | locus YNL183C, strain NPR1, active compounds read low 0.0338 | locus YNL209W, strain ssb2, active compounds read low 0.0716 | locus YNL248C, strain rpa49, active compounds read low 0.0816 | locus YNL322C, strain KRE1 (second series), active compounds read low 0.0683 | locus YNR049C, strain mso1, active compounds read low 0.0594 | locus YOR001W, strain rrp6, active compounds read low 0.0749 | locus YOR070C, strain gyp1, active compounds read low 0.0664 | locus YOR080W, strain dia2, active compounds read low 0.0735 | locus YOR083W, strain WHI5, active compounds read low 0.0763 | locus YOR106W, strain vam3, active compounds read low 0.0782 | locus YOR231W, strain MKK1, active compounds read low 0.116 | locus YOR265W, strain rbl2, active compounds read low 0.0668 | locus YOR270C, strain vph1, active compounds read low 0.112 | locus YOR290C, strain snf2, active compounds read low 0.0669 | locus YPL051W, strain arl3, active compounds read low 0.0756 | locus YPL078C, strain atp4, active compounds read low 0.08 | locus YPL106C, strain sse1, active compounds read low 0.105 | locus YPL240C, strain hsp82, active compounds read low 0.0633 | locus YPL256C, strain CLN2, active compounds read low 0.139
